Reference: the supplement of paper PMC10105736

Assays:
Experiment in all cases: MAPPIT interaction score (arbitrary units); higher = stronger binary interaction signal, active = hit call of the paper;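 active = MAPPIT score above the 99th percentile of random reference set scores in the same batch; inactive = at or below it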
CG12343 = details: MAPPIT configuration: N-N; pair source set: DPIM
CG1246 = details: MAPPIT configuration: N-N; pair source set: DPIM
CG12470 = details: MAPPIT configuration: N-N
Eb1 = details: MAPPIT configuration: N-N; pair source set: screen_1
SmydA-3 = details: MAPPIT configuration: N-N; pair source set: screen_2
Sply = details: MAPPIT configuration: N-N; pair source set: Finley_Y2H
ben = details: MAPPIT configuration: N-N; pair source set: screen_2
hb = details: MAPPIT configuration: N-N; pair source set: screen_1
promL = details: MAPPIT configuration: N-N; pair source set: screen_2
pzg = details: MAPPIT configuration: N-N; pair source set: Curagen_high_conf
spin = details: MAPPIT configuration: N-N; pair source set: screen_1
CG12567 = details: pair source set: RRS
CG14664 = details: pair source set: RRS
DIP1 = details: MAPPIT configuration: N-N; pair source set: screen_2
GstZ2 = details: pair source set: RRS

Measured: MAPPIT interaction score
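Also: HEK293T cells with Epo stimulation, STAT-responsive firefly luciferase reporter, fold induction versus unstimulated cells divided by the larger fold induction of two negative controls lacking either bait or prey.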

B1: CG8745 (protein)
chain: MPFAHEQLNLVASEQLSKTETIKLRNQHIGQACQLFYRSDPLKIVRGQGQYMFDEEGTRYLDCINNVAHVGHCHPEVVRAGALQMATISTNNRFLHDELVQCARTLTSKMPEPLSVCFFVNSGSEANDLALRLARNFTKRQDVITLDHAYHGHLQSVMEVSPYKFNQPGGEAKPDYVHVAPCPDVYGGKFTDKMYPDADMGALYAQPIEEICQKQLAKGQGVAAFIAESLQSCGGQILPPAGYFQAVYDAVRSAGGVCIADEVQVGFGRVGSHYWAFETQNVIPDIVCVAKPMGNGHPVGAVVTTPEIAQAFHATGVAYFNTYGGNPVSCAIANAVMRVIEEEGLQQKALVLGDYLLEECNRLKQEFECIGDVRGAGLFVGIELVQDRKERIPDKKAAHWVVNRMKQLHRVLVSSDGPNDNVIKLKPPMCFNRENADEFLLGFRECLTAVMQERLASATSAAMAATSGVIATATETLANKTKLFERQDRLIKSV
inactive: CG12343 0.219

B2: Vha68-2 (protein)
chain: MSNLKRFDDEERESKYGRVFAVSGPVVTAEAMSGSAMYELVRVGYYELVGEIIRLEGDMATIQVYEETSGVTVGDPVLRTGKPLSVELGPGIMGSIFDGIQRPLKDINELTESIYIPKGVNVPSLSRVASWEFNPLNVKVGSHITGGDLYGLVHENTLVKHKMIVNPRAKGTVRYIAPSGNYKVDDVVLETEFDGEITKHTMLQVWPVRQPRPVTEKLPANHPLLTGQRVLDSLFPCVQGGTTAIPGAFGCGKTVISQALSKYSNSDVIIYVGCGERGNEMSEVLRDFPELSVEIDGVTESIMKRTALVANTSNMPVAAREASIYTGITLSEYFRDMGYNVSMMADSTSRWAEALREISGRLAEMPADSGYPAYLGARLASFYERAGRVKCLGNPEREGSVSIVGAVSPPGGDFSDPVTSATLGIVQVFWGLDKKLAQRKHFPSINWLISYSKYMRALDDFYDKNFPEFVPLRTKVKEILQEEEDLSEIVQLVGKASLAETDKITLEVAKLLKDDFLQQNSYSSYDRFCPFYKTVGMLRNIIDFYDMARHSVESTAQSENKITWNVIREAMGNIMYQLSSMKFKDPVKDGEAKIKADFEQLHEDLQQAFRNLED
inactive: CG1246 -0.102

B3: sinah (protein)
chain: MSVRNSRPQLSWPERVSPQRTIDTPTASGEMLTRRQSAPALVVPPEETTHVVVVKRQSPDAAAAGELVPSRRKDSVAVQSGIVATGPLDTTRSGARDDFLMALLECPVCFGYIMPPIMQCPRGHLICSTCRSKLTICPVCRVFMTNIRSLAMEKVASKLIFPCKHSHFGCRARLSYAEKTKHEEDCECRPYFCPYPDDKCSWQGPLRDVYQHLMSSHENVITMEGNDIIFLATNVNLEGALDWTMVQSCHGRHFLLSLEKINLGEDCQQYFTACRMIGSMKDAAEFVYNISLEAYNRTLRWQSKPRSIRENFSSFTNADFLVLNKHTVELFSEDGNLALNVVIRKVEERTN
active: CG12470; pair source set: Curagen_low_conf 2.95
inactive: Eb1 -0.0985 | SmydA-3 0.15 | Sply 1.41 | ben 1.2 | hb -0.281 | promL 0.506 | pzg -1 | spin 0.564

B4: SNRPG (protein)
chain: MSKAHPPEVKKYMDKRMMLKLNGGRAVTGILRGFDPFMNVVLDDTVEECKDNTKNNIGMVVIRGNSIVMVEALDRV
inactive: CG12470; pair source set: Finley_Y2H 2.32

B5: Adar (protein)
chain: MKFDSRVMLNSANNNSPQHPVSAPSDINMNGYNRKLPQKRGYEMPKYSDPKKKMCKERIPQPKNTVAMLNELRHGLIYKLESQTGPVHAPLFTISVEVDGQKYLGQGRSKKVARIEAAATALRSFIQFKDGAVLSPLKPAGNLDFTSDEHLENGIENLSSSKMFEIIQTMLTEKLSNPTSLEQPTFCMSQNVSKSAITVDGQKKVPDKGPVMLLYELFNDVNFECINIDGAQNNCRFKMTVTINEKKFDGTGPSKKTAKNAAAKAALASLCNISYSPMVVPQKNVPLPIDDKSSSMELPQIHADTIGRLVLEKFMEVIKGQEAYSRRKVLAGIVMTENMNFCEAKVISVSTGTKCVSGEHMSVNGAVLNDSHAEIVSRRCLLKYLYAQLDLQCNQATAYQSIFVRNTDGQYPYKLKSGVHFHLYINTAPCGDARIFSPHENDTGVDKHPNRKARGQLRTKIESGEGTIPVKSSDGIQTWDGVLQGQRLLTMSCSDKIARWNIVGIQGSLLSSIIEPVYLHSIVLGSLLHPEHMYRAVCGRIEKSIQGLPPPYHLNKPRLALVTSAEPRNQAKAPNFGINWTIGDTELEVVNSLTGRTIGGQVSRITKQAFFVKYGFLMANLPGILVRKVTTDYGQTKANVKDYQIAKLELFSAFKREDLGSWLKKPIEQDEFGLAE
inactive: CG12567; MAPPIT configuration: N-C 0.742 | CG12567; MAPPIT configuration: N-N 1.87 | CG14664; MAPPIT configuration: N-C -0.248 | CG14664; MAPPIT configuration: N-N 0.297 | DIP1 -0.0973 | GstZ2; MAPPIT configuration: N-C 0.124 | GstZ2; MAPPIT configuration: N-N -0.194
